Test results taken from publication PMC5700166.

What was measured:
[1] = molecular target: T1, GST-Nv-NF-kB (Ser allele) (Nematostella vectensis, UniProt A7UNT2 2-411); assay: protein-binding microarray (PBM); PBM: ~300 nM protein, 6 mM HEPES pH 7.8, 80 mM KCl, 0.5 mM EDTA, 0.5 mM EGTA, 6% glycerol, 35 ng/ul poly-dIdC, 1% milk, 1 h, room temperature; Ap Aiptasia and Nv Nematostella (sea anemones) / Co Capsaspora / Aq Amphimedon (sponge) / Dm Drosophila / Hu human; RHD is the Rel homology domain; high values mean tight binding; details: dsDNA, one strand shown
T1 sequence: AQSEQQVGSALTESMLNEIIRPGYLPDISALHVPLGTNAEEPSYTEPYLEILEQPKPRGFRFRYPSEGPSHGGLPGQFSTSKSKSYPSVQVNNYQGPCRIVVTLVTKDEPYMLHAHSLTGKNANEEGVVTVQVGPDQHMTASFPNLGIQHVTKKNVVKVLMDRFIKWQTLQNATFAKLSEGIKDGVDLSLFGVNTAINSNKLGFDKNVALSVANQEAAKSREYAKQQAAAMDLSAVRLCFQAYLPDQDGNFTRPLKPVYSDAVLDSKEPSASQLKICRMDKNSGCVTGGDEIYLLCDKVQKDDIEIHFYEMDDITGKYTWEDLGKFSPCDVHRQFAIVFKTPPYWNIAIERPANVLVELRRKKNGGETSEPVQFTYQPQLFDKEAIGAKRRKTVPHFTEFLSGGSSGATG

GST-Hu-p50 = GST-Hu-p50 (Homo sapiens, UniProt P19838 7-356); assay: as above; details: dsDNA, one strand shown
GST-Hu-p50, sequence (P19838 7-356): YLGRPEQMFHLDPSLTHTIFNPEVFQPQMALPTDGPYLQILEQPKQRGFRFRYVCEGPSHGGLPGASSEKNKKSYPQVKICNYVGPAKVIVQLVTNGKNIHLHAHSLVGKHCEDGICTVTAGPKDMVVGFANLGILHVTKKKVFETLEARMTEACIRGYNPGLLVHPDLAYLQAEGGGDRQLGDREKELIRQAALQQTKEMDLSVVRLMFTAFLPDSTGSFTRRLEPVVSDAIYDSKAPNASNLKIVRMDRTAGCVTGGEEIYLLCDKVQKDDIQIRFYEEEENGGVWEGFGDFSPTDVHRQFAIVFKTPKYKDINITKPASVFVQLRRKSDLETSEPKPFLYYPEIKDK

| Sequence | binding signal [1] [z-score] | binding signal (GST-Hu-p50) [z-score] |
| --- | --- | --- |
| CCGATTAACATCAGGGACCGCCCTGATGTTAATCGGGTCTTGATTCGCTTGACGCTGCTG | 1.35 | 3.16 |
| CCGATTAACATCAGGAAGTTCCCTGATGTTAATCGGGTCTTGATTCGCTTGACGCTGCTG | 2.53 | 3.79 |
| CCGATTAACATCACCTCTTTCCCTGATGTTAATCGGGTCTTGATTCGCTTGACGCTGCTG | 3.91 | 2.44 |
| CCGATTAACATCACTTTACCCCCTGATGTTAATCGGGTCTTGATTCGCTTGACGCTGCTG | 4.4 | 3.42 |
| CCGATTAACATCAGGGTATTACCTGATGTTAATCGGGTCTTGATTCGCTTGACGCTGCTG | 4.88 | 3.33 |
| CCGATTAACATCAGGGATTACCATGATGTTAATCGGGTCTTGATTCGCTTGACGCTGCTG | 2.16 | 1.76 |
| CCGATTAACATCAGGGAGTTACCTGATGTTAATCGGGTCTTGATTCGCTTGACGCTGCTG | 3.21 | 3.85 |
| CCGATTAACATCAGGAGTTTCCCTGATGTTAATCGGGTCTTGATTCGCTTGACGCTGCTG | 4.67 | 4.81 |
| CCGATTAACATCAGGGGGTTAGATGATGTTAATCGGGTCTTGATTCGCTTGACGCTGCTG | 3.46 | 3.95 |
| CCGATTAACATCACGGAACTCCCTGATGTTAATCGGGTCTTGATTCGCTTGACGCTGCTG | 3.15 | 3.05 |
| CCGATTAACATCAGGACTACCCCTGATGTTAATCGGGTCTTGATTCGCTTGACGCTGCTG | 1.61 | 3.02 |
| CCGATTAACATCAGGTATTTTTATGATGTTAATCGGGTCTTGATTCGCTTGACGCTGCTG | 3.43 | 3.11 |
| CCGATTAACATCACGGTATTTCCTGATGTTAATCGGGTCTTGATTCGCTTGACGCTGCTG | 1.75 | 1.48 |
| CCGATTAACATCAAGGAATACCCTGATGTTAATCGGGTCTTGATTCGCTTGACGCTGCTG | 4.74 | 4.19 |
| CCGATTAACATCACGTAAATCCCTGATGTTAATCGGGTCTTGATTCGCTTGACGCTGCTG | 2.27 | 2.23 |
| CCGATTAACATCACATCTTTCCCTGATGTTAATCGGGTCTTGATTCGCTTGACGCTGCTG | 4.65 | 2.43 |
| CCGATTAACATCACGGAGTTCCCTGATGTTAATCGGGTCTTGATTCGCTTGACGCTGCTG | 1.77 | 1.87 |
| CCGATTAACATCAGGAACTACCCTGATGTTAATCGGGTCTTGATTCGCTTGACGCTGCTG | 2.02 | 2.58 |
| CCGATTAACATCAAACAGGGAAATGATGTTAATCGGGTCTTGATTCGCTTGACGCTGCTG | 3.74 | 2.36 |
| CCGATTAACATCAATGGGAATTCTGATGTTAATCGGGTCTTGATTCGCTTGACGCTGCTG | 4.57 | 3.4 |
| CCGATTAACATCACCCCTCCCCATGATGTTAATCGGGTCTTGATTCGCTTGACGCTGCTG | 3.22 | 3.16 |
| CCGATTAACATCACTCCCTAAAATGATGTTAATCGGGTCTTGATTCGCTTGACGCTGCTG | 1.75 | 2.32 |
| CCGATTAACATCAGGAAAACACCTGATGTTAATCGGGTCTTGATTCGCTTGACGCTGCTG | 3.23 | 4.77 |
| CCGATTAACATCAGGGTATTCCATGATGTTAATCGGGTCTTGATTCGCTTGACGCTGCTG | 4.16 | 4.11 |

| Sequence | binding signal [1] [z-score] | binding signal (GST-Hu-p50) [z-score] |
| --- | --- | --- |
| CCGATTAACATCAGGGAGTTCCATGATGTTAATCGGGTCTTGATTCGCTTGACGCTGCTG | 2.53 | 2.54 |
| CCGATTAACATCAGGGGTTCCACTGATGTTAATCGGGTCTTGATTCGCTTGACGCTGCTG | 1.62 | 2.51 |
| CCGATTAACATCAGGAAATGCCCTGATGTTAATCGGGTCTTGATTCGCTTGACGCTGCTG | 1.15 | 2.89 |
| CCGATTAACATCAGGGAAAAGGATGATGTTAATCGGGTCTTGATTCGCTTGACGCTGCTG | 4.08 | 1.47 |
| CCGATTAACATCAATTTCCCGCCTGATGTTAATCGGGTCTTGATTCGCTTGACGCTGCTG | 4.4 | 2.33 |
| CCGATTAACATCAAAAAGGGAAATGATGTTAATCGGGTCTTGATTCGCTTGACGCTGCTG | 6.22 | 3.72 |
| CCGATTAACATCAGGGGGTGATATGATGTTAATCGGGTCTTGATTCGCTTGACGCTGCTG | 4.45 | 3.97 |
| CCGATTAACATCACGGGAACCCCTGATGTTAATCGGGTCTTGATTCGCTTGACGCTGCTG | 2.26 | 3.43 |
| CCGATTAACATCAGAAATTTACCTGATGTTAATCGGGTCTTGATTCGCTTGACGCTGCTG | 4.13 | 3.29 |
| CCGATTAACATCAGGGATACCCCTGATGTTAATCGGGTCTTGATTCGCTTGACGCTGCTG | 2.97 | 4.12 |
| CCGATTAACATCAGGAGATACCCTGATGTTAATCGGGTCTTGATTCGCTTGACGCTGCTG | 1.65 | 2.58 |
| CCGATTAACATCACAAAAATCCCTGATGTTAATCGGGTCTTGATTCGCTTGACGCTGCTG | 5.52 | 5.26 |
| CCGATTAACATCAGGGAATCCTATGATGTTAATCGGGTCTTGATTCGCTTGACGCTGCTG | 4.4 | 2.72 |
| CCGATTAACATCAGGGAAATATATGATGTTAATCGGGTCTTGATTCGCTTGACGCTGCTG | 5.62 | 4.03 |
| CCGATTAACATCAAAAAATGCCCTGATGTTAATCGGGTCTTGATTCGCTTGACGCTGCTG | 1.9 | 3.14 |
| CCGATTAACATCAAGGGAATCCCTGATGTTAATCGGGTCTTGATTCGCTTGACGCTGCTG | 5.4 | 4.17 |
| CCGATTAACATCACCCACTTCCCTGATGTTAATCGGGTCTTGATTCGCTTGACGCTGCTG | 2.13 | 1.86 |
| CCGATTAACATCACATGGGAAACTGATGTTAATCGGGTCTTGATTCGCTTGACGCTGCTG | 2.7 | 1.26 |
| CCGATTAACATCACTAATTTCCCTGATGTTAATCGGGTCTTGATTCGCTTGACGCTGCTG | 6.51 | 3.94 |
| CCGATTAACATCACGGTTTTTCCTGATGTTAATCGGGTCTTGATTCGCTTGACGCTGCTG | 1.21 | 1.62 |
| CCGATTAACATCAAGAGTTTCCCTGATGTTAATCGGGTCTTGATTCGCTTGACGCTGCTG | 4.9 | 3.64 |
| CCGATTAACATCAGATGTCCCCCTGATGTTAATCGGGTCTTGATTCGCTTGACGCTGCTG | 4.47 | 3.96 |
| CCGATTAACATCAGGGAGATACCTGATGTTAATCGGGTCTTGATTCGCTTGACGCTGCTG | 1.75 | 3.08 |
